Laboratory results reported in PubChem BioAssay AID1159580 (chemical genetic matrix, 2015).
About 2,000 (36%) of roughly 5,500 compounds were called active. Inconclusive results (about 18%) are left out. Rule as the data show it: active = normalized growth mostly below about 0.91 (no sharp cut-off); inconclusive = no clear call, values can overlap the other calls; inactive = mostly above about 0.92. The list shows a part of the results.

Assay: chemical genetic growth profiling, strain panel (AID 1159580);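 also: tested at 20 µM; growth read once vehicle control cultures reached saturation at 30 °C; 1 = growth at the plate median or of vehicle wells; lower values mean less growth of the strain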
Conditions: S. cerevisiae deletion strains, growth OD

Measured: normalized growth

CC[C@@H]1C=C/C=C/C[C@H](C)[C@@H](O)[C@](C)(O)C(=O)[C@H](C)[C@@H](O)[C@H](C)C(=O)[C@H](C)[C@@H](O)[C@H](C)/C=C/C(=O)O[C@H]2[C@@H](C)[C@@H](CC1)O[C@@]1(CC[C@@H](C)[C@@H](C[C@H](C)O)O1)[C@@H]2C
inactive: locus YAL021C, strain ccr4, stronger effect = lower value 0.977 | locus YAL026C, strain drs2, stronger effect = lower value 1.01 | locus YAL030W, strain snc1, stronger effect = lower value 1 | locus YBL061C, strain skt5, stronger effect = lower value 1 | locus YBR009C, strain hhf1, stronger effect = lower value 0.985 | locus YBR023C, strain chs3, stronger effect = lower value 1 | locus YBR171W, strain sec66, stronger effect = lower value 1.01 | locus YBR231C, strain swc5, stronger effect = lower value 1 | locus YBR279W, strain paf1, stronger effect = lower value 0.982 | locus YCL011C, strain gbp2, stronger effect = lower value 1.02 | locus YCL016C, strain dcc1, stronger effect = lower value 1.02 | locus YCL061C, strain MRC1, stronger effect = lower value 1.01 | locus YCL069W, strain vba3, stronger effect = lower value 1.01 | locus YCR088W, strain abp1, stronger effect = lower value 1.02 | locus YDL005C, strain med2, stronger effect = lower value 1 | locus YDL040C, strain nat1, stronger effect = lower value 1.01 | locus YDR001C, strain nth1, stronger effect = lower value 1.01 | locus YDR069C, strain doa4, stronger effect = lower value 0.997 | locus YDR137W, strain rgp1, stronger effect = lower value 0.899 | locus YDR159W, strain sac3, stronger effect = lower value 0.953 | locus YDR195W, strain ref2 0.999 | locus YDR297W, strain sur2, stronger effect = lower value 1.01 | locus YDR334W, strain swr1, stronger effect = lower value 1.02 | locus YDR335W, strain msn5, stronger effect = lower value 1.01 | locus YDR392W, strain spt3, stronger effect = lower value 0.958 | locus YEL003W, strain gim4, stronger effect = lower value 1.01 | locus YEL037C, strain rad23, stronger effect = lower value 1.02 | locus YEL061C, strain CIN8 (second series), stronger effect = lower value 1.01 | locus YER015W, strain faa2, stronger effect = lower value 0.997 | locus YER016W, strain bim1, stronger effect = lower value 1.01 | locus YER111C, strain swi4, stronger effect = lower value 1.01 | locus YER155C, strain BEM2 (second series), stronger effect = lower value 1.03 | locus YFR010W, strain ubp6, stronger effect = lower value 1 | locus YGL167C, strain pmr1, stronger effect = lower value 1.01 | locus YGL173C, strain kem1, stronger effect = lower value 0.996 | locus YGL227W, strain vid30, stronger effect = lower value 1.01 | locus YGL240W, strain doc1, stronger effect = lower value 1.01 | locus YGL253W, strain hxk2, stronger effect = lower value 0.927 | locus YHR013C, strain ard1, stronger effect = lower value 0.967 | locus YHR027C, strain rpn1, stronger effect = lower value 1 | locus YHR142W, strain chs7, stronger effect = lower value 1.03 | locus YJL092W, strain hpr5, stronger effect = lower value 1.01 | locus YJL095W, strain BCK1 (second series), stronger effect = lower value 1.02 | locus YJL115W, strain asf1, stronger effect = lower value 1.01 | locus YJL129C, strain trk1, stronger effect = lower value 0.967 | locus YJL154C, strain vps35, stronger effect = lower value 1.01 | locus YJL164C, strain tpk1, stronger effect = lower value 0.987 | locus YJL166W, strain qcr8, stronger effect = lower value 1.01 | locus YJL187C, strain SWE1, stronger effect = lower value 1.01 | locus YKL160W, strain elf1, stronger effect = lower value 0.997 | locus YKR026C, strain gcn3, stronger effect = lower value 0.99 | locus YKR091W, strain srl3, stronger effect = lower value 1.01 | locus YLL001W, strain dnm1, stronger effect = lower value 0.984 | locus YLL026W, stronger effect = lower value 1.01 | locus YLL041C, strain sdh2, stronger effect = lower value 1.01 | locus YLR027C, strain aat2, stronger effect = lower value 0.995 | locus YLR221C, strain rsa3, stronger effect = lower value 1.02 | locus YLR258W, strain gsy2, stronger effect = lower value 0.997 | locus YLR320W, strain mms22, stronger effect = lower value 0.984 | locus YLR342W, strain FKS1, stronger effect = lower value 1 | locus YLR357W, strain rsc2, stronger effect = lower value 1.03 | locus YLR370C, strain arc18, stronger effect = lower value 0.994 | locus YLR384C, strain iki3, stronger effect = lower value 0.999 | locus YML120C, strain ndi1, stronger effect = lower value 0.995 | locus YMR058W, strain fet3, stronger effect = lower value 1.02 | locus YMR125W, strain sto1, stronger effect = lower value 1.04 | locus YMR129W, stronger effect = lower value 0.999 | locus YMR231W, strain pep5, stronger effect = lower value 1 | locus YNL071W, strain lat1, stronger effect = lower value 1.01 | locus YNL209W, strain ssb2, stronger effect = lower value 0.997 | locus YNL248C, strain rpa49, stronger effect = lower value 1.01 | locus YNL322C, strain KRE1 (second series), stronger effect = lower value 1.02 | locus YNR049C, strain mso1, stronger effect = lower value 1.02 | locus YOR001W, strain rrp6, stronger effect = lower value 0.999 | locus YOR070C, strain gyp1, stronger effect = lower value 1 | locus YOR080W, strain dia2, stronger effect = lower value 1.01 | locus YOR083W, strain WHI5, stronger effect = lower value 1 | locus YOR106W, strain vam3, stronger effect = lower value 0.99 | locus YOR265W, strain rbl2, stronger effect = lower value 1 | locus YOR270C, strain vph1, stronger effect = lower value 0.914 | locus YOR290C, strain snf2, stronger effect = lower value 0.966 | locus YPL051W, strain arl3, stronger effect = lower value 1.01 | locus YPL078C, strain atp4, stronger effect = lower value 1.02 | locus YPL240C, strain hsp82, stronger effect = lower value 0.989
active: locus YLR262C, strain YPT6 (second series), stronger effect = lower value 0.852 | locus YMR205C, strain PFK2, stronger effect = lower value 0.815 | locus YPL106C, strain sse1, stronger effect = lower value 0.807
